NPC1 promoter act: qHTS Assay for NPC1 Promoter Activators | Huh7 NPC1 promoter luciferase reporter, 24 h | Potency, µM (top dose mostly 9.22 µM), for the others: at the highest dose activation, usual class: activators | actives 2.4% (n = 320,000) | AID 485313, 2010; further: % of control where 0% means no effect; nearly all actives have a fitted effect of over 60% in size
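Luminescence from an NPC1 promoter-driven luciferase reporter in stably transfected Huh7 cells was measured after 24 h compound treatment at 37 °C, followed by 10 min ambient incubation with luciferase detection reagent.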
FLuc counter: qHTS profiling assay for firefly luciferase inhibitor/activator using purifed enzyme and Km concentrations of substrates (counterscreen for miR-21 project); Potency, µM (highest dose often 57.5 µM), inactives show top-dose activity change, negative = inhibition, actives largely listed as inhibitors; AID 588342, 2011; Luciferin 4-monooxygenase (Photinus pyralis), P08659; actives 6.9% (n = 360,000); purified FLuc, Km substrates, luminescence inhibition;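 further: plate controls were vehicle for no effect and reference inhibitor for full effect; nearly all actives have a fitted effect of over 55% in size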
Target sequence (P08659 whole entry, looked up): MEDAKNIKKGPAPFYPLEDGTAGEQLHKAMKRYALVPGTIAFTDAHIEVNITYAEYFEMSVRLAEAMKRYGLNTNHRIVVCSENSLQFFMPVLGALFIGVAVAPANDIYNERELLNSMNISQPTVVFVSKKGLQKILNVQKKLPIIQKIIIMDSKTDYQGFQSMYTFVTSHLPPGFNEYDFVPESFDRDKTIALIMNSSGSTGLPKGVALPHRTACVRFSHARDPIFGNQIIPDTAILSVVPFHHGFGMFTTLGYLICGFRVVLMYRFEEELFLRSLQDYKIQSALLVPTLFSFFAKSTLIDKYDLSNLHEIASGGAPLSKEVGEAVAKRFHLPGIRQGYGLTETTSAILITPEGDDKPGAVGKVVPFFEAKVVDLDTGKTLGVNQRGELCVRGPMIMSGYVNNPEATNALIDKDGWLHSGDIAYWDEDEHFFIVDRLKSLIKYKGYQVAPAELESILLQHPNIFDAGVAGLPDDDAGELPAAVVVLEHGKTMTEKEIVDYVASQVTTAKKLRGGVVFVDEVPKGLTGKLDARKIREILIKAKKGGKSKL
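Purified P. pyralis luciferase, 10 nM final, with Km-level 10 uM D-luciferin and 10 uM ATP in 50 mM Tris acetate pH 7.5, 10 mM Mg acetate, 0.01% Tween-20, 0.05% BSA; 6-point qHTS titration about 60 µM downward; luminescence read.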
SMN2 splice enh: qHTS Assay for Enhancers of SMN2 Splice Variant Expression; AID 1458, 2008; Potency, µM (top dose mostly 46.1 µM), without a hit: top-dose activity change, positive = activation, most hits filed as activators; HEK293 SMN2-luciferase splicing reporter, luminescence, 30-36 h; actives 2.8% (n = 210,000); further: % of control where 0% means no effect; nearly all actives have a fitted effect of over 55% in size
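qHTS luciferase splicing reporter: luminescence rises when SMN2 exon 7 is included in transfected HEK293 cells. Compound exposure lasted 30-36 h at 37C, with 4.5 mM final sodium butyrate as control, followed by a ONE-Glo read.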
ELG1 genotox: qHTS screen for small molecules that induce genotoxicity in human embryonic kidney (HEK293T) cells expressing luciferase-tagged ELG1; HEK293T ELG1-luciferase reporter, luminescence, 16 h; Potency, µM (top dose mostly 46 µM), for inactives: at the top dose activity change, positive = activation, actives largely listed as activators; actives 1.3% (n = 330,000); further: % of control where 0% means no effect; nearly all actives have a fitted effect of over 60% in size
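Quantitative HTS format in 1536-well plates. HEK293T ELG1-luciferase reporter cells receive test compound and are incubated 16 hr at 37 °C, 5% CO2; ONE-Glo added, 30 min room temperature, then luminescence read.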
ELG1 DNA repair: qHTS screen for small molecules that inhibit ELG1-dependent DNA repair in human embryonic kidney (HEK293T) cells expressing luciferase-tagged ELG1. HEK293T ELG1-luciferase reporter, luminescence, 16 h; DNA damage induced by 5-fluorouridine. Potency, µM (series often up to 46.1 µM), without a hit: top-dose activity change, negative = inhibition, usual class: inhibitors. actives 2.3% (n = 330,000). AID 504467, 2011; further: on the % scale 0 is the no-effect control and ±100 the full control effect; nearly all actives have a fitted effect of over 55% in size
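In this reporter screen, reduction of luminescence relative to DMSO vehicle indicated activity. Compounds and 5-fluorouridine were added together to 2,000 cells per well, incubated for 16 hr at 37 °C, then developed with ONE-Glo.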
Rab9 promoter act: qHTS Assay for Rab9 Promoter Activators. Potency, µM (top dose mostly 9.22 µM), without a hit: at the highest dose activation, negative = inhibition, most hits filed as activators. Huh7 Rab9 promoter-luciferase reporter, luminescence, 24 h. AID 485297, 2010. actives 2.8% (n = 320,000); further: % of control where 0% means no effect; nearly all actives have a fitted effect of over 60% in size
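Huh7 reporter line, Rab9 promoter upstream of luciferase. Compound exposure 24 h at 37 °C in reduced-serum medium with 10% FBS. Read-out: luminescence.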
* hit, by the source's call; ? = inconclusive; . = no result shown; [ ] = remark or other dose. Compounds with a hit are over-represented: about 9.2% of the library has one in this group of screens. The call rests on the fitted dose curve; in most records, active means well fitted curve in the direction sought with a large enough effect; inconclusive means small, poorly fitted or top-dose-only effect, or another doubt; inactive means no such curve, though single readings can be large; an effect the other way counts as inactive or inconclusive. Potency means the concentration at half of the fitted maximal effect.

SMILES	NPC1 promoter act	FLuc counter	SMN2 splice enh	ELG1 genotox	ELG1 DNA repair	Rab9 promoter act
CC(C)CCSc1nc2ccccc2[nH]1	3.5µM*	11µM*	14µM*	?	?	3.5µM*
CCCNC(=O)Nc1nc2ccccc2s1	2.2µM*	9.5µM*	.	?	?	2.5µM*
Nc1[nH]n(-c2ccccc2)c(=O)c1N=Nc1ccc2ncsc2c1	20%	19µM*	.	0%	?	22%
CC(C)(C)CC(=O)O/N=C(\N)c1ccccn1	0.56µM*	4.8µM*	7.1µM*	2.6µM*	?	0.63µM*
S=c1[nH]nc(-c2ccc3ccccc3n2)n1-c1ccc(Cl)cc1	-3%	-2%	2%	1%	13%	-3%
Cc1nnc(CN(C)C(=O)c2cc(COc3ccc(F)cc3Cl)on2)o1	2.5µM*	12µM*	.	?	?	2.8µM*
COc1ccc(C2=NN(c3ccccc3)C(c3cn(CCC(=O)O)nc3-c3ccccc3)C2)cc1 (stereo unspecified)	7%	4.3µM*	11%	4%	?	16%
CC(C)CNc1nc(N)c([N+](=O)[O-])c(N2CCCCCC2)n1	-1%	0%	.	-9%	7.3µM*	-1%
COC(=O)c1ccccc1NC(=O)Nc1cccnc1	11%	15µM*	9%	0%	9%	4%
COCCC(=O)N1CCC(Oc2ccc(C(=O)N3C[C@@H]4CCC[C@H]3C4)cc2)CC1	0%	0%	.	1%	6%	-7%
CCOC(=O)c1[nH]c(C)c(C(=O)OCc2ccccc2F)c1C	-31%	2%	.	-9%	?	-25%
COc1cc(NC(=O)c2cc3ccccc3o2)c(OC)cc1Br	18%	-12%	-6%	7%	14%	17%
Cc1cccc(NC(=O)c2cc(CN3CCOCC3)on2)c1C	.	-2%	.	.	.	.
COc1ccc(C(=O)COC(=O)C(CCSC)NC(=O)COc2ccccc2)c(OC)c1 (stereo unspecified)	2%	?	.	-1%	?	-5%
C=CCN(C(=O)C1=NN(C2CCS(=O)(=O)C2)C(=O)CC1)c1nc(-c2ccc([N+](=O)[O-])cc2)cs1 (stereo unspecified)	4µM*	-18%	11µM*	12%	?	2.8µM*
CCOC(=O)Cc1csc(N/N=C\c2ccc(N(C)C)cc2)n1	?	2.4µM*	.	8%	?	29%
CC(C)CCOc1ccc(C2N=C(N)Nc3nc4ccccc4n32)cc1 (stereo unspecified)	.	-4%	2%	.	.	.
Cc1nc2nc(-c3cccs3)cn2nc1C	1.4µM*	11µM*	14µM*	?	?	0.5µM*
O=C(NNC(=S)Nc1ccc(F)cc1F)c1ccco1	?	-16%	.	11%	?	?
COc1ccc(C2NC(=O)CS2)cc1 (stereo unspecified)	0%	-2%	-2%	6%	?	2%
Cc1sc2ncnc(N3CCN(c4ncccn4)CC3)c2c1C	-4%	0%	-26%	-13%	-10%	0%
Cc1ccc2nc(-c3cccc(S(=O)(=O)N4CC(C)OC(C)C4)c3)cn2c1 (stereo unspecified)	1%	13µM*	.	?	-3%	-2%
O=C(c1ccc(OCC2CCCO2)cc1)N1CCN(c2ccccc2)CC1 (stereo unspecified)	-1%	-1%	10%	-3%	2%	-3%
CCOc1ccc(NC(=O)c2ccc3c(=O)n(-c4ccc(OC)cc4OC)c(=S)[nH]c3c2)cc1	-9%	?	.	?	8.2µM*	-12%
O=C(CCSCc1ccccc1Cl)N1CCN(c2ccccn2)CC1	?	24µM*	4%	4%	?	?
SMILES	NPC1 promoter act	FLuc counter	SMN2 splice enh	ELG1 genotox	ELG1 DNA repair	Rab9 promoter act
Cc1ccc2c(c1)N(C(=O)N1CCC(C(=O)NC3CCCCCC3)CC1)CC(C)O2 (stereo unspecified)	.	7%	.	.	.	.
Cc1nc2ccc(NC(=O)N(C)c3ccccc3)cc2s1	?	13µM*	22µM*	?	?	?
O=S(=O)(Nc1cccc(-c2ccc(N3CCCCCC3)nn2)c1)c1ccc(C(F)(F)F)cc1	23%	9.5µM*	.	?	?	?
CN1CCN(c2ccc(NC(=O)c3ccc4c(c3)OCCO4)cc2)CC1	2.2µM*	6µM*	11µM*	4.6µM*	?	3.2µM*
CCCCn1c(SCC(=O)NCc2ccco2)nc2ccccc2c1=O	1%	0%	-14%	-2%	-4%	1%
Cc1ccc2[nH]c(-c3cccc(N)c3)cc2c1	1.8µM*	4.8µM*	14µM*	2.3µM*	?	2.2µM*
CCC1(C)Cc2c(sc3nnn(Cc4ccccc4Cl)c(=O)c23)CO1 (stereo unspecified)	-3%	2%	-26%	-9%	?	0%
Cc1c(NC(=O)Cc2ccc(Cl)cc2)cccc1-c1nc2cccnc2s1	.	-7%	.	.	.	.
Cc1ccc(C)c(N2CCN(S(=O)(=O)c3csc(C(N)=O)c3)CC2)c1	-1%	5%	.	1%[9.26 µM]	?	0%
CCC(=O)NCCc1nc2cc(NC(=O)c3cccc([N+](=O)[O-])c3)ccc2n1C	?	?	.	?	?	3.5µM*
Cc1ccc2nc(Nc3nc(-c4ccccc4)cc(=O)[nH]3)nc(C)c2c1	-2%	-11%	-21%	?	-5%	-4%
CCOc1ccccc1NS(=O)(=O)c1cc2c3c(c1)CC(=O)N3CCC2	1%	0%	.	-2%	0%	-1%
Fc1ccccc1/C=N/Nc1nn[nH]n1	-3%	0%	-16%	5%	3%	14%
O=C(/C(N=Nc1cccc([N+](=O)[O-])c1)=C(/O)c1ccc(Br)cc1)C(F)(F)F	-39%	3%	.	-5%	?	-42%
Cc1ccc(SCC(=O)O/N=C(\N)c2cccnc2)cc1	-4%	-17%	.	?	?	0%
Cc1cc(=O)oc2cc(NC(=O)c3cc4ccccc4o3)ccc12	?	-17%	7%	?	?	21%
CCc1nc2ccccc2c(C(=O)OCC(=O)N(CCOC)c2c(N)n(Cc3ccccc3)c(=O)[nH]c2=O)c1C	-5%	8%	.	0%	13%	-10%
Cc1cc(C2=NNC(=NC3CC3)SC2)c(C)n1-c1ccccc1	-32%	0.076µM*	-101%	-10%	4.6µM*	-40%
